Assay results from PubChem BioAssay (EPA / NIEHS).
Several values for one entry are separate records, joined by “and”; a condition that tells them apart may be missing. Identical values can stand only once. Records with an inconclusive call do not appear. Activity calls are given as the source filed them. Rule for the calls, unless noted: active = hit-call score of the fitted dose curve at least 0.9, where 1 is the maximum; inactive = score below 0.9.

Assays:
[1] = TAMU_PeakParms_SingleDonor1434_Chronotropy: Texas A&M University (TAMU) 1.5-hr Human Induced Pluripotent Stem Cell (iPSC)-derived Cardiomyocytes Calcium (Ca+2) Flux Assay for Cardiotoxicity: Chronotropy (changes in peak frequency) (AID 2284217); details: actives raise or lower the signal
Method in brief: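 Beat frequency of single-donor iPSC cardiomyocytes was recorded through a calcium-sensitive dye 1.5 hours after exposure to four concentrations up to 100 uM. An EC05 point of departure was derived.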

[2] = IUF_NPC1_viability_72hr: Viability Assessment at 72 hours in the Leibniz Research Institute for Environmental Medicine (IUF) Neural Progenitor Cell Proliferation Assay (NPC1) (AID 2284209)
Method in brief: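 Single spheres (0.25-0.35 mm) of human fetal cortex-derived neural progenitor cells were grown in proliferation medium with EGF and FGF at 37C and 5% CO2. They were exposed for 72 h without renewal, and viability was read by alamar blue resorufin fluorescence.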

[3] = CCTE_Mundy_HCI_Cortical_Synap_Neur_Matur_NeuriteSpotCountPerNeuriteLength: CCTE's Synaptogenesis and Neurite Maturation Assay in rat cortical cells for Neurite Spot Count per Neurite Length, Mundy Lab (AID 2284210)
Method in brief: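 Rat primary cortical cultures, AraC added at DIV 5 to suppress glia; chemical exposure from DIV 7 to DIV 12. Fixed cells stained for MAP2 and synaptophysin plus Hoechst; synaptophysin puncta per neurite length quantified by high-content imaging, relative to DMSO.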

[4] = CCTE_Mundy_HCI_Cortical_NOG_NeuriteLength: CCTE's Neurite Outgrowth Assay in rat cortical cells for Neurite Length, Mundy Lab (AID 2284213);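 for AC50: neurites imaged about 48 to 50 h after chemical exposure began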
Procedure: CCTE_Mundy_HCI_Cortical_NOG is a multiplexed, cell-based-readout assay that uses rat primary cortical cells with measurements taken at 50.33 hours after chemical dosing in a microplate: 96-well plate.CCTE_Mundy_HCI_Cortical_NOG_NeuriteLength is one of four components of the CCTE_Mundy_HCI_Cortical_NOG assay. It measures neurite outgrowth related to the neurite length using High Content Imaging of fluorescently labelled markers.[…] Using a type of morphology reporter, loss -of-signal activity can be used to understand developmental effects.
Exposure starts 2 hours post-plating by adding 10 ul of the working solution to 90 ul of media in the wells for a 1/10 dilution. Forty-eight hours after chemical treatment cells are fixed by direct addition of 100 ul of warm (37C) Dulbecco's phosphate buffered saline (DPBS) fixative solution containing 8% paraformaldehyde, 8% sucrose, and 0.1% of 3 mg/ml Hoechst 33342 into each well. Primary antibodies are prepared by dilution in Immunocytochemical Staining Buffer (ISB), 10X Dulbecco's PBS, 0.1% Saponin, 5% Bovine Serum Albumin, 0.5% NaN3 (Sodium Azide) and betaIII-tubulin (rabbit anti-betaIII-tubulin, 1:800) followed by Alexa Fluor-488 secondary (1:500) to label neuronal cell bodies and neurites. A Cellomics ArrayScan VTi HCS Reader is used for automated image acquisition and analysis of neurite outgrowth.

[5] = CCTE_Mundy_HCI_Cortical_Synap_Neur_Matur_NeuriteSpotCountPerNeuron: CCTE's Synaptogenesis and Neurite Maturation Assay in rat cortical cells for Neurite Spot Count per Neuron Count, Mundy Lab (AID 2284215)
Method in brief: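 Rat cortical primary cultures; AraC DIV 5 to arrest glia; dosing + media change DIV 7; fixed DIV 12. Anti-MAP2/anti-synaptophysin, Hoechst nuclei; HCI puncta count per neuron, positive fitting direction vs DMSO.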

[6] = CCTE_Mundy_HCI_Cortical_Synap_Neur_Matur_SynapseCount: CCTE's Synaptogenesis and Neurite Maturation Assay in rat cortical cells for Synapse Count, Mundy Lab (AID 2284218)
Procedure: CCTE_Mundy_HCI_Cortical_Synap&Neurite_Matur is a multiplexed, cell-based-readout assay that uses rat primary cortical cells with measurements taken at 288.33 hours after chemical dosing in a microplate: 96-well plate.CCTE_Mundy_HCI_Cortical_Synap_Neur_Matur_SynapseCount is one of eight components of the CCTE_Mundy_HCI_Cortical_Synap&Neurite_Matur assay. It measures synaptogenesis and neurite maturation related to number of synapses per neuron using High Content Imaging of fluorescently labelled markers.[…] Using a type of morphology reporter, loss -of-signal activity can be used to understand developmental effects.
Cells are plated onto 96 well plates and allowed 2 hr for attachment to the substrate. At days in vitro (DIV) 5, Cytosine Arabinoside (AraC) is added to arrest glial cell growth. Chemicals are dosed and a media change is performed at DIV 7 of differentiation and is continued through DIV 12 when the experiment is terminated. Cells are fixed with […] and Hoechst Dye. Cells are stained using Millipore Mouse anti-MAP2MAB3418 (1:800) and Millipore Rabbit anti-Synaptophysinsc-1750 (1:250) primary antibodies and Alexa Fluor-488 goat anti-mouse and AlexaFluor-546 goat anti-rabbit secondary antibodies to label neuronal cell nuclei, synapses and neurites. A Cellomics ArrayScan VTi HCS Reader is used for automated image acquisition and analysis of neurite outgrowth.

[7] = CCTE_Mundy_HCI_hN2_NOG_NeuriteCount: CCTE's Neurite Outgrowth Assay in human hN2 cells for Neurite Count, Mundy Lab (AID 2284219; active = hit-call score of the fitted dose curve at least 0.9, where 1 is the maximum)
Method in brief: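 In this morphology assay, hNP1-derived neurons received test chemical 2 h post-plating and were fixed two days later in warm paraformaldehyde/sucrose containing Hoechst 33342. Neurites, labelled by rabbit anti-βIII-tubulin (1:800) and Alexa Fluor-488 (1:500), were counted automatically.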

[8] = CCTE_Mundy_HCI_Cortical_Synap_Neur_Matur_BPCount: CCTE's Synaptogenesis and Neurite Maturation Assay in rat cortical cells for Branch Point Count, Mundy Lab (AID 2284211)
Method in brief: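 Rat primary cortical cultures, AraC added DIV 5; chemicals dosed DIV 7 through DIV 12. Fixed cells stained for MAP2, synaptophysin and Hoechst; neurite branch points counted by automated high-content imaging, fitted relative to DMSO.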

[9] = CCTE_Mundy_HCI_Cortical_NOG_NeuriteCount: CCTE's Neurite Outgrowth Assay in rat cortical cells for Neurite Count, Mundy Lab (AID 2284212);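 note: cells fixed about two days after chemical exposure began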
Method in brief: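 Neurite number per cell from high-content imaging of betaIII-tubulin immunostaining, with Hoechst nuclear counterstain.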

[10] = CCTE_Mundy_HCI_Cortical_Synap_Neur_Matur_NeuriteLength: CCTE's Synaptogenesis and Neurite Maturation Assay in rat cortical cells for Neurite Length, Mundy Lab (AID 2284214)
Method in brief: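 Rat primary cortical cultures, AraC added DIV 5, dosed DIV 7 through DIV 12 […]. Fixed, MAP2/synaptophysin immunostained with Hoechst; neurite length by high-content imaging, fitted in positive direction versus DMSO.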

c1ccc2cc3c(ccc4ccccc43)cc2c1
outcome [1]: inactive

c1ccc2c(c1)ccc1ccccc12
outcome [1]: inactive

CC1=C(/C=C/C(C)=C/C=C/C(C)=C/C(=O)O)C(C)(C)CCC1
outcome [2]: inactive
outcome [3]: inactive
AC50 [4]: 6.25 µM (active)
outcome [5]: inactive
outcome [6]: inactive
AC50 [7]: 12.1 µM (active)

c1ccc2c(c1)Cc1ccccc1-2
AC50 [1]: 50 µM (active)

CC#C[C@]1(O)CC[C@H]2[C@@H]3CCC4=CC(=O)CCC4=C3[C@@H](c3ccc(N(C)C)cc3)C[C@@]21C
outcome [2]: inactive
AC50 [3]: 25.7 µM (active)
AC50 [8]: 18.4 µM (active) and 27.4 µM (active)
AC50 [9]: 62 µM (active) and 24.4 µM (active)
AC50 [4]: 50 µM (active) and 23.6 µM (active)
AC50 [10]: 15.9 µM (active) and 27.7 µM (active)
AC50 [5]: 13.3 µM (active) and 25.5 µM (active)
AC50 [1]: 0.216 µM (active)
AC50 [6]: 13.3 µM (active) and 25.1 µM (active)

CN1CCC[C@H]1c1cccnc1
outcome [2]: inactive
outcome [3]: inactive
outcome [4]: inactive
outcome [10]: inactive
outcome [5]: inactive
outcome [6]: inactive
